About 8,600 (12%) of roughly 69,000 compounds showed an effect of 50% or more. The sample holds strong results, similar compounds and a random draw of the others, so the mix is not that of the screen.
What follows are compounds tested on Plasmodium berghei (assay: Screen against P. berghei liver stage (PbLuc), transformed with Luciferase, at 10uM). Conditions: tested at 10 uM.
Format: functional, HepG2

SMILES	INHIBITION [%]
COc1cccc(CC(=O)NC(C)c2nc3cccnc3n2C(C)C)c1 (stereo not drawn)	-17.7
CN(C)c1cncc(C2CCCN2S(=O)(=O)c2cn(C)cn2)n1 (stereo not drawn)	32.8
CC(C)Nc1nc2c(c(NC3CC3)n1)CN(C(=O)c1ccsc1)CC2	79.2
O=C(CN1CCc2ccccc2C1)NCc1cc2n(n1)CCCNC2	-16.8
CCOCC1CN(c2ccc(C)nn2)Cc2nn(CC)cc21 (stereo not drawn)	63.5
O=C1C(Nc2nccn3cnnc23)CCCN1c1ccccc1Cl (stereo not drawn)	24.3
CCC[C@H]1CN(c2cncc(C(=O)N3CCCCC3)n2)C[C@@H]1N(C)C	-12.2
CCCn1cc(NC(=O)c2cccc(CN3CC=CC3)c2)nn1	-57.5
Cc1cc(CN(C)C(=O)NC2CCN(C3CC3)CC2)no1	3.75
CCCNCc1ccc(OCc2ccc3c(c2)OCCO3)cc1	25.1
Cc1nc(O)c2nnn(C[C@H]3CCCN3C(=O)c3ccc(F)cc3)c2n1	8.72
c1cnnc(N2CCCC(NCc3cccc4c3OCCCO4)C2)c1 (stereo not drawn)	11.9
CC(C)c1noc(CN2CCC(c3nc4cc(Cl)ccc4o3)CC2)n1	67.9
CN(Cc1ccc2c(c1)OCO2)C(=O)C1CC(c2cccc(F)c2)=NO1 (stereo not drawn)	-14.3
NC(=O)N1CCCC(C(=O)Nc2cccc(Cl)c2)C1 (stereo not drawn)	37.5
COCCN1C(=O)[C@@H]2CC[C@H]1CN(C(=O)CCc1n[nH]c(C)c1C)C2	34.9
CCc1nc(NC2CCCN(C(=O)C3CC3)C2)c2cnn(C)c2n1 (stereo not drawn)	16
C=C1C(C)(C)[C@@H]2CC[C@]1(C(=O)N1CCC(Cn3cc(CO)nn3)CC1)C2	45.6
CC(Nc1nccc(CCC(F)(F)F)n1)c1nc(-c2ccncc2)no1 (stereo not drawn)	50.4
COc1ccccc1CN1C[C@@H]2COC[C@]2(COc2cccnc2)C1	-8.94
CO[C@H]1CN(Cc2cc(F)ccc2F)CC[C@@]12CCCO2	-9.27
COc1cccc(CCC2CCCN(Cc3ncc[nH]3)C2)c1 (stereo not drawn)	65.7

SMILES	INHIBITION [%]
COc1cccc(CC(=O)N2CCC(NCc3c[nH]nc3C)CC2)c1	-17.35
CNC(=O)N1CC[C@@H]2CN(CCc3cccc(OC)c3)S(=O)(=O)[C@@H]2CC1	8.31
CCN1CCC2(CC1)CN(CCO)c1ccccc12	-7.94
Nc1nccc(N[C@H]2CN(CC(=O)NC3CCCCC3)C[C@@H]2C2CC2)n1	56.2
CCS(=O)(=O)N1CCC(NC(=O)c2ccccc2O)CC1	-33.32
CCc1nc(C2CCCN(C(=O)c3c(C)noc3C)C2)no1 (stereo not drawn)	45.1
Cc1cc(C(=O)N2CCN(Cc3ccsc3)CC2)c(C)n1C1CC1	-1.14
Cc1ccc(CN2CC[C@@H]3[C@@H](CO[C@H]3CN3CCN(C)CC3)C2)s1	-35.9
O[C@H]1[C@H](NCCc2cnccn2)c2ccccc2C12CCNCC2	57.8
Cc1cc(SC(C)(C)C)ccc1NCC(=O)NC(N)=O	32
O=C(c1ccccn1)N1CCN(c2ccc(-n3cccc3)nn2)CC1	27.6
O=C1CN(Cc2cn(CC3CCCN(C4CCSCC4)C3)nn2)CCN1 (stereo not drawn)	54.5
CC(c1cccnc1)N(C)Cc1csc(-c2ccccn2)n1 (stereo not drawn)	-45.8
CCN(c1ccc(C(=O)NCc2cc[nH]n2)cc1)C(C)C	82.6
CC(C)c1noc(CN(Cc2ccc(F)cc2)C2CC2)n1	82.4
CC(c1cccnc1)N(C)Cc1cc(O)c2cc(F)ccc2n1 (stereo not drawn)	66.8
Cc1nc(S(=O)(=O)N2CCSCC2)cn1C	-50.7
CC(C)COC(=O)N1CCCN(C(=O)c2ccnc(N(C)C)c2)CC1	33.4
Cc1nn2c(N3CCCC(C#N)C3)cc(-c3ccccc3)nc2c1C (stereo not drawn)	19.5
Cn1c(CN2CCOC(CNc3cccnn3)C2)nnc1C1CC1 (stereo not drawn)	-16
N#Cc1c(F)cccc1N1CCC(C(=O)Nc2nccs2)CC1	17.5
CCN1CC(COC(=O)c2ccc(N(C)C)cc2F)CC1=O (stereo not drawn)	-56.7

SMILES	INHIBITION [%]
COCCN1CCCC(c2ccnc3c(C(N)=O)cnn23)C1 (stereo not drawn)	37.7
Cc1ncsc1-c1nnc(C2CCN(Cc3ccc(Cl)cc3)CC2)o1	76.8
NC(=O)COc1cccc(Cn2cc(Br)cn2)c1	27
CC(C)c1nc(CNC2CCN(C(=O)OC(C)(C)C)CC2)cs1	47
COc1c(C2CCCN2CC(=O)Nc2ccncc2)c(C)nn1C (stereo not drawn)	21.6
Cc1ccc(-n2c(SCC(=O)O)nnc2-c2cccc(C)c2)cc1	7.52
CN(C)C(=O)CN1C[C@H]2CCN(c3ncccn3)CC[C@H]2S1(=O)=O	-85.3
Cc1cc(C)c(C(=O)Nc2cccc(CN3CCC(CO)CC3)c2)o1	-30
O=C(C[S+]([O-])Cc1c(Cl)cccc1Cl)N1CCc2sccc2C1 (stereo not drawn)	50.5
Cc1cccc(CN2C[C@@H]3OCCN(CC(=O)N(C)C)[C@@H]3C2)c1	39.4
COc1ccccc1CC(C)CC(=O)NS(=O)(=O)C(C)C (stereo not drawn)	9.57
CC(C)CN1CCc2[nH]cnc2C12CCN(C(=O)c1cccnc1)CC2	16.6
CC(=O)c1ccc(OCC(=O)c2cccn2C)cc1	-175
COc1ccc(S(=O)(=O)N2CCc3ccc(F)cc32)cc1C(=O)O	15.3
Cn1cc(CN2CCc3c(CNC(=O)C4CC4)cncc3C2)cn1	-17.2
CC(C)c1nc(O)c2nnn(C[C@H]3CCCN(Cc4cccs4)C3)c2n1	2.55
NC(=O)CC1CCN(C(=O)NCc2ccccc2-n2cccn2)CC1	56.3
COc1ccc(CCNC2CCCN(Cc3noc(C)n3)C2)cc1 (stereo not drawn)	35.9
CSCCCN1C[C@@H]2CC[C@H]1CN(Cc1[nH]cnc1C)C2	45.8
CC(C)(C)c1nc(CN(Cc2ccccc2Cl)C2CCCC2)no1	9.35
Cc1ccc(F)cc1-n1c(CCCN2CCOCC2)n[nH]c1=O	39.4
CC(C)CN1C(=O)C2(CCN(Cc3cccs3)C2)c2ccccc21 (stereo not drawn)	20.4

SMILES	INHIBITION [%]
CC(=O)N1CCC2(CC1)CN(C(=O)c1cccnc1)c1ccc(F)cc12	34.9
COCCNCC1(O)CCCN(Cc2ccc(F)c(F)c2)C1=O (stereo not drawn)	6.65
O=C(N1CCCC1)N1Cc2nccn2CC(Cn2ncccc2=O)C1 (stereo not drawn)	32.2
CSc1[nH]nc(NC(=O)c2ccncc2)c1C#N	48.8
O=C(c1cccc(C2CCNC2)c1)N1CCC(c2ccncc2)CC1 (stereo not drawn)	-19.1
COC(=O)c1ccc(CNCc2ccn(C)n2)cc1	56
Cn1cc(Br)c(=O)c(NS(=O)(=O)c2ccc3c(c2)CCC3)c1	28.3
CNC(=O)C1CN(C)CCN1c1nc(C)cc(C)n1 (stereo not drawn)	-5.8
CCn1cc(-c2cc(C(=O)N3CCOCC3)c3cc(Cl)ccc3n2)cn1	12.9
Cc1nn(C)c(N(C)C)c1CNCc1ccc(OCC(N)=O)cc1	3.45
CC1CCN(C(=O)c2cn(-c3ccc(C(F)(F)F)cn3)nn2)CC1	2.55
Cc1nnsc1CN1C[C@H]2CC[C@@H](C1)N(Cc1ccccc1)C2	60
CC(C)c1nc(CN2CCC(CO)CC2)cs1	23.4
CCCn1cc(Cl)c(C(=O)N2C[C@@H](O)[C@H](Oc3ccccc3)C2)n1	-10.55
Cc1noc(C)c1C(C)C(=O)N1CCCN(Cc2cscn2)CC1 (stereo not drawn)	21.08
Fc1ccc(CN2CCCC(c3cc4ncccc4[nH]3)C2)cc1 (stereo not drawn)	85.65
OC(c1cnn(-c2ccccc2)c1)C(F)(F)F (stereo not drawn)	26.5
O=C(CCc1nc2cccnc2[nH]1)NCc1ccncc1	-0.532
CCc1ccc(NC(=O)N2C[C@@H]3C[C@H](C(=O)NC)[C@H](C2)O3)cc1	15
c1ccc(C(NCc2nnc(-c3ccco3)o2)C2CCC2)cc1 (stereo not drawn)	50.8
Cc1nn(C)c2cnn(Cc3ccc(C(=O)N4CCCCC4)o3)c12	21.7
CC(C)c1nnc2n1CCN(CCC(=O)Nc1sccc1C#N)C2	5.7

SMILES	INHIBITION [%]
COCc1noc(-c2cc(Cl)c3c(c2)OCCCO3)n1	19.8
Cc1ncsc1C(=O)NC1CCN(CCC#N)CC1	14.4
Cn1nc(-c2ccccc2)c(Cl)c1C(=O)O	46.1
O=C(COCc1ccccc1Cl)Nc1ccnn1CC1CCOC1 (stereo not drawn)	42.1
COCC(=O)Nc1ccc(Sc2nncn2C)c(Cl)c1	31.7
Cc1csc(N2CCN(Cc3cnc4c(c3)c(C)nn4C)CC2)n1	24
CCN1CC(C(=O)N2CCc3cc(C(N)=O)n(C)c3C2)CC1=O (stereo not drawn)	32.2
O=C(NCC1CC1)C1=NOC2(CCN(Cc3ccc4c(c3)OCO4)C2)C1 (stereo not drawn)	6.38
Cc1nc(C)n(CC2CCCCN2CCOc2cccc(C#N)c2)n1 (stereo not drawn)	21.5
Cc1nc(C)c(C(=O)N2CCc3nc4sc(C)cc4c(=O)n3CC2)o1	-12.9
Cc1nccn1-c1ccc(N2CCC(NC(C)CC(C)C)CC2)cc1 (stereo not drawn)	38.5
COc1cc2c(cc1C(=O)N1CCCCC1c1ccccn1)CCC2 (stereo not drawn)	11.6
Cn1ncc2c1C(COCC1CC1)CN(Cc1ccsc1)C2 (stereo not drawn)	4.57
CCCC(C)CN1CCC(n2cc(C3CCCC3)nn2)CC1 (stereo not drawn)	61.1
N#Cc1cnc2ccccc2c1N1CCN(CCC(=O)O)CC1	5.87
CS(=O)(=O)N1CCC(NC(=O)COc2ccc3ccccc3c2)CC1	33.3
COc1cc(OC)cc(C2CC(=O)Nc3c2nc2n3CCCC2)c1 (stereo not drawn)	1.19
O=C(c1ccccn1)N1C[C@H]2CC[C@@H](C1)N(C(=O)c1ccsc1)C2	20.6
Cc1cccc(COC[C@H]2CC[C@H]3[C@H](CCN3C(=O)CC3CC3)O2)n1	2.84
CO[C@H]1CCN(C(=O)c2ccc3oc(C)cc3c2)C[C@@]12CCCO2	45.6
